Experimental data from the supplement of paper PMC5662767.
Structures can show the parent of a compound that is named as a salt.

Tested on: Drosophila S2 cl14 SmoIP sensor cells
Test: normalized SmoIP GFP fluorescence (untreated unstimulated = 0%, untreated Hh-stimulated = 100%); higher = more Smo activation sensor fluorescence
Details: stimulation: Hh conditioned medium (+Hh); compound concentration: 2 uM; 24 h
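Further: flow cytometry read-out as median GFP intensity of gated cells, compounds added 30 min before Hh-conditioned or mock medium, mock-treated cells serving as unstimulated baseline.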

Row | SMILES | normalized SmoIP GFP fluorescence [%]
1 | O=C(C=Cc1ccccc1)NC(NC(=S)Nc1ccc(Cl)cc1)C(Cl)(Cl)Cl (stereo not given) | 88.1
2 | CN1CCN(C(c2ccccc2)c2ccccc2)CC1 [cyclizine-2hcl] | 104
3 | CC(C)C[C@H](NC(=O)[C@H](Cc1ccccc1)NC(=O)c1cnccn1)B(O)O [Bortezomib] | 70.3
4 | COc1ccc(-c2nc3ccc(C4=NNC(=O)CC4C)cc3[nH]2)cc1 (stereo not given) [Pimobendan(Vetmedin)] | 104
5 | O=C(O)Cc1cccc(OCCCN(Cc2cccc(C(F)(F)F)c2Cl)CC(c2ccccc2)c2ccccc2)c1 | 130
6 | Oc1ccc(Nc2nc(-c3ccc(Cl)cc3)cs2)cc1 | 113
7 | CCCCCCCCCCCC1=C(O)C(=O)C=C(O)C1=O [embelin] | 108
8 | CC(=O)NS(=O)(=O)c1ccc(N)cc1 [sulfacetamide-sodium] | 103
9 | CC(C)N(CCC(=O)c1ccc2ccccc2c1)Cc1ccccc1 | 119
10 | C=CC(=O)Nc1cccc(Nc2nc(Nc3ccc(Oc4ccnc(C(=O)NC)c4)cc3)ncc2F)c1 | 116
11 | CCN(CC)C(=O)/C(C#N)=C/c1cc(O)c(O)c([N+](=O)[O-])c1 [entacapone] | 106
12 | CCCNS(=O)(=O)Nc1ncnc(OCCOc2ncc(Br)cn2)c1-c1ccc(Br)cc1 [macitentan] | 126
13 | O=C(O)c1ccc(C=C2SC(=S)N(c3cccc(C(F)(F)F)c3)C2=O)cc1 [cftrinh-172] | 121
14 | Nc1nc(=O)n([C@@H]2CS[C@H](CO)O2)cc1F [Emtricitabine] | 111
15 | CCC[C@H](NC(=O)/C(C#N)=C/c1cccc(Br)n1)c1ccccc1 | 114
16 | Cc1cc(C#N)cc(C)c1Oc1nc(Nc2ccc(C#N)cc2)nc(N)c1Br [etravirine-tmc125] | 93.3
17 | CC(=O)O[C@]1(C(C)=O)CC[C@H]2[C@@H]3C=C(C)C4=CC(=O)CC[C@]4(C)[C@H]3CC[C@@]21C [Megestrol-Acetate] | 106
18 | O=C1NC(=O)/C(=C/c2cccc(C(F)(F)F)c2)S1 | 107
19 | COc1ccc(C2=N[C@@H](c3ccc(Cl)cc3)[C@@H](c3ccc(Cl)cc3)N2C(=O)N2CCNC(=O)C2)c(OC(C)C)c1 [Nutlin-3] | 90.4
20 | O=C(Cc1ccc(-c2ccc(OCCN3CCOCC3)cc2)cn1)NCc1ccccc1 | 108
21 | CC[C@@H](C)Nc1cc(C(=O)N[C@H]2C[C@H]3CC[C@@H](C2)N3c2ccc(C(=O)C3CC3)cn2)c(C)cc1C(N)=O | 150
22 | Cc1c(Cn2c(C)nc3c(C(=O)O)cc(N4CCOCC4)cc32)cccc1C(F)(F)F | 108
23 | CNC(=O)c1ccccc1Sc1ccc2c(/C=C/c3ccccn3)n[nH]c2c1 [Axitinib] | 142
24 | c1ccc(-c2nn3c(c2-c2ccnc4cc(OCCN5CCOCC5)ccc24)CCC3)nc1 | 137
25 | C[C@H]1COC2=C1C(=O)C(=O)c1c2ccc2c1CCCC2(C)C [Cryptotanshinone] | 115
26 | Nc1nccc(Oc2ccc(NC(=O)c3c[nH]cc(-c4ccc(F)cc4)c3=O)cc2F)c1Cl | 88.3

Same assay, conditions: stimulation: mock conditioned medium (-Hh); compound concentration: 2 uM; 24 h

Row | SMILES | normalized SmoIP GFP fluorescence [%]
27 | Fc1ccc([C@@H]2CCNC[C@H]2COc2ccc3c(c2)OCO3)cc1 [paroxetine-hcl] | 0.588
28 | CC(=O)[C@H]1CC[C@H]2[C@@H]3CC=C4C[C@@H](O)CC[C@]4(C)[C@H]3CC[C@]12C [pregnenolone] | 8.09
29 | Cc1ccc(S(=O)(=O)c2ccc([N+](=O)[O-])o2)cc1 | 21.3
30 | CNCC[C@@H](Oc1ccccc1C)c1ccccc1 [atomoxetine-hydrochloride] | -0.264
31 | CN(C)CC[C@H](CSc1ccccc1)Nc1ccc(S(=O)(=O)NC(=O)c2ccc(N3CCN(Cc4ccccc4-c4ccc(Cl)cc4)CC3)cc2)cc1[N+](=O)[O-] | 2.97
32 | Cc1ccc(C(=O)Nc2ccc(CN3CCN(C)CC3)c(C(F)(F)F)c2)cc1C#Cc1cnc2[nH]ncc2c1 | 3.88
33 | CN1CCC[C@@H]1CCO[C@](C)(c1ccccc1)c1ccc(Cl)cc1 [Clemastine-Fumarate] | 10.7
34 | O=C(O)CCCN1CCC(O[C@@H](c2ccc(Cl)cc2)c2ccccn2)CC1 [bepotastine-besilate] | -2.31
35 | Nc1ccccc1NC(=O)c1ccc(CNC(=O)OCc2cccnc2)cc1 | 6.74
36 | CC(C)C[C@@H](C(=O)N[C@H](C(=O)OC1CCCC1)c1ccccc1)[C@H](O)C(=O)NO [CHR-2797(Tosedostat)] | 3.72
37 | Nc1nc(Nc2ccc(S(N)(=O)=O)cc2)nn1C(=O)c1c(F)cccc1F | 67.9
38 | Cc1cnc(-c2cc(N3CCN(C(=O)CCS(C)(=O)=O)CC3)ncc2Cl)c(C)c1 | -1.63
39 | c1cc(-c2cnn3cc(-c4ccc(N5CCNCC5)cc4)cnc23)c2cccnc2c1 | 2.12
40 | O=C(C=Cc1ccccc1)NC(NC(=S)Nc1ccc(Cl)cc1)C(Cl)(Cl)Cl (stereo not given) | -1.13
41 | CN1CCN(C(c2ccccc2)c2ccccc2)CC1 [cyclizine-2hcl] | -5.15
42 | CC(C)C[C@H](NC(=O)[C@H](Cc1ccccc1)NC(=O)c1cnccn1)B(O)O [Bortezomib] | 52.4
43 | COc1ccc(-c2nc3ccc(C4=NNC(=O)CC4C)cc3[nH]2)cc1 (stereo not given) [Pimobendan(Vetmedin)] | 4.8
44 | O=C(O)Cc1cccc(OCCCN(Cc2cccc(C(F)(F)F)c2Cl)CC(c2ccccc2)c2ccccc2)c1 | -0.116
45 | Oc1ccc(Nc2nc(-c3ccc(Cl)cc3)cs2)cc1 | -0.151
46 | CCCCCCCCCCCC1=C(O)C(=O)C=C(O)C1=O [embelin] | -2.08

Row | SMILES | normalized SmoIP GFP fluorescence [%]
47 | CC(=O)NS(=O)(=O)c1ccc(N)cc1 [sulfacetamide-sodium] | -5.72
48 | CC(C)N(CCC(=O)c1ccc2ccccc2c1)Cc1ccccc1 | -19
49 | C=CC(=O)Nc1cccc(Nc2nc(Nc3ccc(Oc4ccnc(C(=O)NC)c4)cc3)ncc2F)c1 | -1.23
50 | CCN(CC)C(=O)/C(C#N)=C/c1cc(O)c(O)c([N+](=O)[O-])c1 [entacapone] | -3.05
51 | CCCNS(=O)(=O)Nc1ncnc(OCCOc2ncc(Br)cn2)c1-c1ccc(Br)cc1 [macitentan] | 15.2
52 | O=C(O)c1ccc(C=C2SC(=S)N(c3cccc(C(F)(F)F)c3)C2=O)cc1 [cftrinh-172] | 2.24
53 | Nc1nc(=O)n([C@@H]2CS[C@H](CO)O2)cc1F [Emtricitabine] | -14.7
54 | CCC[C@H](NC(=O)/C(C#N)=C/c1cccc(Br)n1)c1ccccc1 | 15.7
55 | Cc1cc(C#N)cc(C)c1Oc1nc(Nc2ccc(C#N)cc2)nc(N)c1Br [etravirine-tmc125] | -0.264
56 | CC(=O)O[C@]1(C(C)=O)CC[C@H]2[C@@H]3C=C(C)C4=CC(=O)CC[C@]4(C)[C@H]3CC[C@@]21C [Megestrol-Acetate] | -0.804
57 | O=C1NC(=O)/C(=C/c2cccc(C(F)(F)F)c2)S1 | -9.04
58 | COc1ccc(C2=N[C@@H](c3ccc(Cl)cc3)[C@@H](c3ccc(Cl)cc3)N2C(=O)N2CCNC(=O)C2)c(OC(C)C)c1 [Nutlin-3] | 2.11
59 | O=C(Cc1ccc(-c2ccc(OCCN3CCOCC3)cc2)cn1)NCc1ccccc1 | 23.9
60 | CC[C@@H](C)Nc1cc(C(=O)N[C@H]2C[C@H]3CC[C@@H](C2)N3c2ccc(C(=O)C3CC3)cn2)c(C)cc1C(N)=O | 18
61 | Cc1c(Cn2c(C)nc3c(C(=O)O)cc(N4CCOCC4)cc32)cccc1C(F)(F)F | 0.966
62 | CNC(=O)c1ccccc1Sc1ccc2c(/C=C/c3ccccn3)n[nH]c2c1 [Axitinib] | 28.7
63 | c1ccc(-c2nn3c(c2-c2ccnc4cc(OCCN5CCOCC5)ccc24)CCC3)nc1 | 30.2
64 | C[C@H]1COC2=C1C(=O)C(=O)c1c2ccc2c1CCCC2(C)C [Cryptotanshinone] | -9.22
65 | Nc1nccc(Oc2ccc(NC(=O)c3c[nH]cc(-c4ccc(F)cc4)c3=O)cc2F)c1Cl | -6.34
